Bioassay records (PubChem)
A549 viability: Nrf2 qHTS screen for inhibitors: counterscreen for cytotoxicity | A549 ARE-Fluc cells, CellTiter-Fluor viability, 18-24 h | Potency, µM (top dose mostly 46 µM), without a hit: at the highest dose activity change, negative = cytotoxicity, usual class: inhibitors | actives 0.16% (n = 390,000) | AID 504648, 2011; further: on the % scale 0 is the no-effect control and ±100 the full control effect
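Cytotoxicity counterscreen: CellTiter-Fluor fluorescence was measured in A549 ARE_Fluc cells after 18-24 h of compound exposure in a concentration series. The subsequent BugLite luminescent read reports ARE-luciferase activity.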
Nrf2 activator: qHTS of Nrf2 Activators; AREc32 ARE-luciferase reporter (MCF7-derived line), luminescence, 24 h; Potency, µM (series often up to 46.1 µM), inactives show top-dose activation, most hits filed as activators; actives 0.31% (n = 410,000); further: % of control where 0% means no effect; nearly all actives have a fitted effect of over 65% in size
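ARE activation measured as luciferase luminescence (Steady-Glo, 30 min RT) in AREc32_Fluc cells after 24 hr compound exposure at 37 deg C, 5% CO2; cells seeded overnight at 1000/well in OPTI-MEM, 5% FBS.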
Nrf2 inh: Nrf2 qHTS screen for inhibitors; A549 ARE-Fluc reporter, luciferase luminescence, 18-24 h; Potency, µM (titrated, usually from 46 µM), inactives show top-dose activity change, negative = inhibition, actives largely listed as inhibitors; actives 2.1% (n = 360,000); AID 504444, 2011; further: on the % scale 0 is the no-effect control and ±100 the full control effect; nearly all actives have a fitted effect of over 60% in size
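Cells were seeded and rested 2 h, then exposed to compounds for 18-24 h. CellTiter-Fluor was read first as a viability measure. BugLite was added 15 min before the final luminescent read of ARE-luciferase activity in A549 cells.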
TGFb inhibitor: qHTS for Inhibitors of TGF-b; Potency, µM (doses to about 46.1 µM), for the others: at the top dose activity, negative = inhibition, usual class: inhibitors; actives 1.2% (n = 410,000); AID 588855, 2011; HepG2 CAGA-GFP TGF-b/SMAD3 reporter, GFP fluorescence, 18 h; TGF-beta stimulated, 500 pg/mL final; further: on the % scale 0 is the no-effect control and ±100 the full control effect; nearly all actives have a fitted effect of over 65% in size
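Using HEPG2 CAGA-GFP reporter cells at 1000 cells/well, we pinned test compounds, stimulated with recombinant TGF-beta (500 pg/mL final) and measured total well GFP after 18 h.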
HepG2 tox: qHTS for Inhibitors of TGF-b: Cytotox Counterscreen; HepG2 CAGA-GFP viability, ATP luminescence, 18 h; Potency, µM (doses to about 46.1 µM), inactives show at the highest dose activity change, negative = cytotoxicity, usual class: cytotoxic; actives 0.76% (n = 410,000); AID 588856, 2011
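HepG2 CAGA-GFP cells (1000/well, DMEM with 1% FBS) received compound, then TGF-beta at 500 pg/mL final, and were incubated 18 hours at 37 degrees C. Viability was read by CellTiter-Glo luminescence. Media-only wells were set as complete cell-killing and DMSO as no toxicity.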
* hit, by the source's call; u = inconclusive; x = no result given; [ ] = dose if it differs, or a comment. A selection: hits, their analogues and other compounds. The true share with any hit is near 3.6%. The call rests on the fitted dose curve; in most records, active means well fitted curve in the direction sought with a large enough effect; inconclusive means small, poorly fitted or top-dose-only effect, or another doubt; inactive means no such curve, though single readings can be large; an effect the other way counts as inactive or inconclusive. Potency means the concentration at half of the fitted maximal effect.

SMILES | A549 viability | Nrf2 activator | Nrf2 inh | TGFb inhibitor | HepG2 tox
O=C(OCc1cn([C@@H]2CN(CC3CCCCC3)[C@@H](c3ccc(Cl)cc3)C[C@H]2O)nn1)c1ccccc1 | x | 0% | x | -6% | -9%
CCOC(=O)c1ccc(NC(=O)CSc2nc3cccnc3n2C)cc1 | -8% | 0% | 21µM* | u | -33%
Cc1nc(N2CCN(c3ccccn3)CC2)c2c(C)c(C(=O)N3CCN(c4ccc(F)cc4)CC3)sc2n1 | -10% | 3% | 18µM* | u | -6%
NC(=O)c1sc2nc3c(c(-c4ccco4)c2c1N)CCC3 | 5% | -1% | 5.8µM* | u | -36%
Oc1ccc(N=Nc2ccc3c(c2)OCCO3)c2ncccc12 | u | 11% | 18µM* | u | 10%
COc1ccc2c(c1)[C@H]1[C@H](CO2)[C@H](c2ccccc2)[C@]2(C)C(=O)Nc3cc(F)ccc3C(=O)N12 | -9% | 8% | u | -17% | -16%
COc1ccccc1-n1cnnc1SC(C)C(=O)Nc1ccc(NC(C)=O)cc1 (centres undefined) | -1% | -1% | 13% | u | -2%
Cc1cccc2sc(NC(=O)c3ccc(Cl)s3)nc12 | 7% | 7.1µM* | 20% | u | -6%
CC1CCCN(S(=O)(=O)c2cccc3nonc23)C1 (centres undefined) | 2% | 0% | -17% | 11% | 1%
Cc1cccc(Oc2cc([N+](=O)[O-])cc3c2C(=O)Nc2ccccc2O3)c1 | -13% | 7% | 16µM* | u | -11%
O=S(=O)(Nc1cccc(-c2cn3cccnc3n2)c1)c1ccc(F)cc1 | -28% | 6% | 16µM* | 0% | -5%
COc1ccc(-n2nc([N+](=O)[O-])c(=NCCc3ccc(Cl)cc3)n2O)cc1 | -10% | 0% | 7% | -12% | -22%
Cn1c(Nc2ccc(Cl)cc2F)nc2cc(-c3ccccc3)sc2c1=O | x | u | x | u | -9%
c1ccc(CN2CCC(Nc3nc(-c4cccnc4)nc4ccccc34)CC2)cc1 | u | 21% | -19% | 16µM* | -62%
C#CC(=O)N(c1ccc(OC)c(OC)c1)C(C(=O)NC1CCCC1)c1cccs1 (centres undefined) | u | u | 23µM* | u | 13µM*
O=C(Nc1nc2ccc(F)cc2s1)c1nc(S(=O)(=O)Cc2ccccc2F)ncc1Cl | u | 2% | u | 6.3µM* | 7.1µM*
CCOc1cccc(C(=O)Nc2ccc3oc(Cc4ccc(Cl)cc4)nc3c2)c1 | u | 0% | 21µM* | u | 6%
Cc1cc(C(=O)CSc2nnc(-c3cccs3)o2)c(C)n1-c1ccccc1 | -3% | -1% | 21µM* | u | 1%
CC1CCC(NC(=O)C2(C)CCC(=O)N2Cc2cccnc2)CC1 (centres undefined) | -6% | 0% | -1% | -12% | 10%
CS(=O)(=O)N(CC(=O)Nc1ccc(CC#N)cc1)c1ccc(C23CC4CC(CC(C4)C2)C3)cc1 | u | 4% | 15µM* | 7.1µM* | -38%
Cc1ccc(NC(=O)Cn2c(=O)n(Cc3ccco3)c(=O)c3ccccc32)cc1 | -1% | 0% | 7% | -13% | 5%
Cc1ccccc1Nc1c(-c2cccc(O)c2)nc2ccc(Br)cn12 | -4% | 29% | 6% | u | -65%
Cc1ccc(-n2nc3c(=O)n(CC(=O)NCCc4ccco4)nc(C)c3c2C)cc1 | 1% | 5% | 2% | 22µM* | -93%
O=Cc1s/c(=N\S(=O)(=O)c2ccccc2)n(CCCCl)c1Cl | u | -3% | u | 4µM* | 8.9µM*
COC(C(=O)Nc1ccc(S(=O)(=O)Nc2ccc(F)cc2)cc1)c1ccccc1 (centres undefined) | 0% | 0% | -13% | -7% | -9%
SMILES | A549 viability | Nrf2 activator | Nrf2 inh | TGFb inhibitor | HepG2 tox
COCCNC(=O)c1ccc(-n2c(-c3ccccc3)cc3c2CCC(C)C3)cc1 (centres undefined) | -1% | 10µM* | 7% | u | -28%
O=S(=O)(Nc1ncccn1)c1cc(Cl)ccc1Cl | 4% | 0% | 3% | 2% | -3%
CN(C(=O)/C=C/c1ccccc1)C1CCCCC1 | 0% | 0% | u | -11% | 11µM*
CCc1c(C)c2ccc(OCC(=O)OC(C)C)c(C)c2oc1=O | 0% | 0% | 11% | 6% | 0%
O=C(Nc1nc2ccccc2[nH]1)c1ccccc1F | 12% | -1% | u | 1% | 2.2µM*
CCOc1ccc(NC(=O)C2CCN(S(=O)(=O)c3ccc4c(c3)NC(=O)C(C)S4)CC2)cc1 (centres undefined) | -14% | 2% | 15µM* | -10% | -28%
O=C(c1ccc(COc2ccccc2)o1)N1CCN(S(=O)(=O)c2ccccc2Cl)CC1 | 0% | 0% | -19% | 16% | 21%
Cc1cccc(C2=NN(c3ccccc3)[C@H](CO)[C@H]2c2ccc(F)cc2)c1 | 15% | 1% | 7% | 20µM* | -93%
Cc1ccccc1/C=C1\C(=O)Nc2ccc(F)cc21 | u | u | 2.9µM* | u | -19%
CSc1cccc(NC(=O)C2CCN(S(=O)(=O)c3ccc4[nH]c5c(c4c3)CCCCC5)CC2)c1 | -4% | 0% | u | u | -25%
Cn1c(=O)c2c(O)c([N+](=O)[O-])c(=O)n(C)c2n(C)c1=O | 0% | 0% | 9% | -2% | 11µM*
COC(=O)C1=CN(C)C=C(C(=O)OC)C1c1ccsc1 | 9% | 0% | 1% | 3% | 9%
COc1ccc(NC(=O)CCS(=O)(=O)c2ccc3c(c2)NC(=O)C(C)S3)cc1OC (centres undefined) | 11% | 0% | 10% | 11% | -11%
O=C(Nc1cnc2sccn2c1=O)c1ccccc1Cl | 10% | 11µM* | 3% | -10% | -19%
O=C(N/N=C\c1ccccn1)c1ccccc1O | -10% | 22% | u | u | 3.2µM*
CC(C)C[C@H]1CNC(=O)C(=O)N1C[C@@H]1CCCN1C[C@H](Cc1ccc(O)cc1)N1C[C@H](Cc2ccccc2)N(CC2CCCCCC2)C(=O)C1=O | x | -1% | x | x | x
Cc1nc(Cl)c(C(=O)NCc2ccccc2)c(C)c1Cl | 8% | 2% | u | 1% | 9%
CC(C)Cc1ccc(S(=O)(=O)N2CCOCC2)cc1 | -3% | 0% | 9% | -19% | -14%
O=C(c1ccc(N2CCN(C(=O)c3ccccc3)CC2)cc1)c1cccc(F)c1 | 0% | 6% | u | u | -13%
Cc1ccccc1S(=O)(=O)Cc1ccc(C(=O)NC2CCCC2)o1 | -2% | -2% | u | 6% | -12%
CCOC(=O)C1CCCN(Cc2cc(=O)oc3cc(C)ccc23)C1 (centres undefined) | -12% | 2% | u | 18% | -1%
CC(NC(=O)COC(=O)CCc1ccccc1)c1ccccc1 (centres undefined) | 23µM* | 0% | u | -1% | 3%
